# Compounds without any hit were thinned out: in the full panel of roughly 83,000, 20% have a hit.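 Values shown are percent growth following 48 h exposure of cells in 96-well plates to a single concentration of compound; below 10 was considered active.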 The source made the active and inactive calls.
# Test system: HL-60(TB) leukemia
# Assay: NCI-60 one-dose screen, 48 h (100 = growth as untreated, 0 = no growth, -100 = all killed)
# Settings: 10 µM unless noted
row,SMILES,growth
1,O=C(c1ccc(Cl)cc1)C(c1c[nH]c2ccccc12)c1c[nH]c2ccccc12,-26.2% (active)
2,Cc1nc(Nc2nc(C)c3ccc(OCCN4CCOCC4)cc3n2)[nH]c(=O)c1C,2.88% (active)
3,Fc1ccc(N2CC(Cn3c(C(F)(F)F)cc4c(Cl)ncnc43)C2)c(F)c1,-40.3% (active)
